Screening data deposited in PubChem by several laboratories.
Shown are actives, neighbours in structure and some others; about 2% of the full set was active somewhere.
CHT allo act = allosterically activates the human high affinity choline transporter; CHT-expressing cells, membrane potential dye, choline EC20; hits give high values; LV-AA mutant CHT in HEK293 cells; B-score at 10 µM; 310,000 tested, 0.49% active;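 active = initial fluorescence not abnormally high and integrated response B-score, plate-corrected, over 3 SD above library mean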
Target sequence (Q9GZV3 whole entry, looked up): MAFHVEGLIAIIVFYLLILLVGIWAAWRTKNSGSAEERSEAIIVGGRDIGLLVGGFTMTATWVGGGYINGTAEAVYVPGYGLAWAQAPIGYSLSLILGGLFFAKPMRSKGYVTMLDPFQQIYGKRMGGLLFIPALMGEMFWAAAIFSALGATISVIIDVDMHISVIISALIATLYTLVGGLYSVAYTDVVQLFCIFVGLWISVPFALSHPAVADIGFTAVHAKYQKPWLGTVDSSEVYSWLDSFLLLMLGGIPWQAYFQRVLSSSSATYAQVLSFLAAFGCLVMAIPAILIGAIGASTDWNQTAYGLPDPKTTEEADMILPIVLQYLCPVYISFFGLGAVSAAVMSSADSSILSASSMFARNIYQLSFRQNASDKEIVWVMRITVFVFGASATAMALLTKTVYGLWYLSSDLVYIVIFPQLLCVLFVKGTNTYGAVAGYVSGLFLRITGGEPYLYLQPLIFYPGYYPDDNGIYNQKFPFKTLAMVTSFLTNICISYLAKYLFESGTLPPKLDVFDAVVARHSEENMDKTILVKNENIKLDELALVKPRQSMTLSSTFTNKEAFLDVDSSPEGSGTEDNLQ
Kir21 inh = blocks the mouse Kir2.1 inward-rectifier potassium channel; B-score at 10 µM; 310,000 tested, 0.85% active; HEK293-Kir2.1, FluxOR thallium flux fluorescence; hits give low values; P35561;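 active = fluorescence ratio B-score at or below minus 3 SD of library scores, with starting-brightness B-score within 2 SD, cut at about -4.2 in these data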;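 also: channel flux triggered by added potassium and thallium sulfate stimulus; B-score of peak minus minimum fluorescence over baseline after thallium stimulus; more negative B-score means stronger Kir2.1 block with less thallium influx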
TAG inh = inhibitors of triacylglycerol accumulation; H9c2 cells, Nile Red lipid (TAG) fluorescence; cells loaded with 200 µM oleic acid; inhibition, % at 12.5 µM; 230,000 tested, 0.66% active; AID 651582;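 active = pattern-corrected inhibition of lipid staining of at least 50% with the nuclear-stain viability signal not falling by more than 50%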;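 also: 0% = DMSO wells and 100% = triacsin C control wells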
CHT inh = inhibitors of human choline transporter CHT | Q9GZV3 | CHT-expressing cells, membrane potential dye, choline response; hits give low values | B-score at 10 µM | 310,000 tested, 0.86% active;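 active = B-score over 3 SD under the library average, and starting fluorescence ratio not unusually high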;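 also: choline stimulus applied at its EC90 after an EC20 pre-addition; B-score computed on integrated fluorescence ratio after choline addition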
CHT activ conf = confirmation of human choline transporter (CHT) activators; shares compounds with CHT allo act; CHT-expressing cells, membrane potential dye fluorescence (FDSS); % of choline EC20–EC90 response window; HEK293 expressing CHT LV-AA mutant; choline added at its EC20; activation, % at 10 µM; 2,500 tested, 91% active; AID 504833;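 active = primary screen active, with duplicate mean activation above negative control mean plus 3 SD, cut at about 11% in these data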
HEK293 MP dye = counter-screen for CHT activators: effect in parental HEK293 cells | shares compounds with CHT allo act | membrane potential dye fluorescence (FDSS); measured after EC20 choline addition | ratio readout change at 10 µM, hits read low | 2,500 tested, 62% active | AID 623908;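 active = duplicate-averaged ratio beyond 3 SD from buffer wells, up or down, though filed actives are nearly all decreases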
Active calls of the source: *; i = inactive; · = no result given.

SMILES | CHT allo act | Kir21 inh | TAG inh | CHT inh | CHT activ conf | HEK293 MP dye
CCc1nnc(NC(=O)Cc2ccc(S(=O)(=O)N3CCCCC3)cc2)s1 | · | · | -15.7 | · | · | ·
CN(C)CCSc1nnc2sc3ccccc3n12 | 6.58* | 0.19 | · | i | 57.5* | -54.9*
COc1cc(Nc2c3c(nc4ccccc24)CCCC3)cc(OC)c1OC | i | 0.62 | · | i | 44.6* | -48.7*
O=C(NNS(=O)(=O)c1ccc([N+](=O)[O-])cc1)c1ccccc1 | · | · | -3.3 | · | · | ·
CC(=O)N1CC[n+]2c(-c3ccc(Cl)cc3)csc21 | i | -0.41 | -2.9 | i | 46.8* | -23*
COC(=O)CN1C(c2cccc(Cl)c2)=Nc2ccc(Cl)cc2C1c1ccccc1 (configuration not stated) | i | -0.21 | 29.9 | i | 29.6* | i
Cc1cn2nc(N)c3ccccc3c2n1 | i | · | -18.6 | i | 62.1* | -56.9*
COC(=O)CCN(c1ccccc1)S(=O)(=O)c1cc(-c2cc(C)no2)ccc1OC | i | 0.59 | · | i | · | ·
COc1ccc(-c2cc(-c3cccnc3)c(C#N)c(N)n2)cc1 | i | 0.01 | -4.1 | i | · | ·
COc1ccc(-c2cc(NC=O)c3ncc(-c4ccc(OC)c(OC)c4)n3c2)cc1OC | · | · | 14.1 | · | · | ·
CC1CCN(S(=O)(=O)c2ccc(NC(=O)CN3CCCC3)cc2)CC1 | i | -1.52 | · | i | · | ·
Cc1nc2ccccc2c2oc(C(=O)NCCN3CCCCC3C)cc12 (configuration not stated) | i | -1.22 | 21.1 | i | 34.2* | i
Clc1ccc(C[n+]2cc(-c3ccccc3)n3c2CCC3)cc1Cl | 7.84* | 0.2 | · | i | 18.2* | -27.4*
O=[N+]([O-])c1ccc(C[n+]2cc(-c3ccc(Cl)c(Cl)c3)n3c2CCCCC3)cc1 | i | -2.55 | 3.7 | i | 33.8* | -33.1*
CC1(C(=O)Nc2nc3ccc(S(C)(=O)=O)cc3s2)CC1(Cl)Cl (configuration not stated) | i | -1.41 | 10.9 | i | · | ·
Cc1ccc(S(=O)(=O)c2cn(C)c3cc(N4CCN(C)CC4)c(F)cc3c2=O)c(C)c1 | 9.07* | -0.16 | · | i | 74.1* | -83.9*
CCOc1ccc(C(=O)NCC(=O)Nc2ccc(N3CCOCC3)cc2)cc1OCC | i | 0.77 | 25.0 | i | · | ·
N=c1c2c(n(Cc3ccc(Cl)cc3)c3c1CCC3)CCC2 | 8.09* | -0.11 | · | i | 50.7* | -42.5*
CCN1C(=O)[C@H]2[C@@H](c3ccc(C)cc3)N3C(=O)N(c4ccccc4)C(=O)[C@@]3(CC)[C@H]2C1=O | i | -0.64 | 8.7 | i | · | ·
CC1C(=O)N(Cc2cn(Cc3ccco3)nn2)CCS(=O)(=O)N1Cc1ccc(-c2cccc(N(C)C)c2)cc1 (configuration not stated) | · | · | 4.3 | · | · | ·
COc1ccc(-c2noc(CN3CCCCC3c3nccn3C)n2)cc1 (configuration not stated) | 11.3* | 0.48 | 5.1 | i | 49.2* | i
Cc1nc([N+](=O)[O-])c(N2CCOCC2)n1Cc1ccccc1 | i | 1.28 | -2.2 | i | · | ·
CC(NCc1ccc(OCc2ccc(Cl)cc2)cc1)C(O)c1ccccc1 (configuration not stated) | i | 0.09 | 30.1 | i | · | ·
Cc1nn(C)cc1S(=O)(=O)NCc1ccc2c(c1)OCO2 | i | 2.11 | -10.3 | i | · | ·
COc1ccc(C(=O)OCC(=O)Nc2ccc(Cl)c(C(F)(F)F)c2)c(OC)c1OC | 7.61* | -0.28 | · | i | 4.1 | i
CCN1/C(=C/c2cc[n+](C)cc2)C=Cc2cc(C)ccc21 | i | · | 9.1 | i | 20.6* | -61.1*
CCN(C1CCCCC1)S(=O)(=O)c1cc(C)ccc1OC | i | -2.22 | -3.0 | i | · | ·
